Measurements published in the supplement of paper PMC11732987, “Enantioselective OTUD7B fragment discovery through chemoproteomics screening and high-throughput optimisation” (Communications Chemistry, 2025).

How the values were obtained:
Test in all cases: log2 ratio of Biotin-Ahx-Ub-VS probe labelling (fragment/DMSO); higher = less target engagement (more negative = stronger competition), active = hit call of the paper (q ≤ 0.05, log2 ratio ≤ -1)
Conditions in all cases: compound concentration: 200 uM; treatment time: 3 h
[1] = target: T1, USP42 (UniProt Q9H9J4)
T1 sequence (whole entry): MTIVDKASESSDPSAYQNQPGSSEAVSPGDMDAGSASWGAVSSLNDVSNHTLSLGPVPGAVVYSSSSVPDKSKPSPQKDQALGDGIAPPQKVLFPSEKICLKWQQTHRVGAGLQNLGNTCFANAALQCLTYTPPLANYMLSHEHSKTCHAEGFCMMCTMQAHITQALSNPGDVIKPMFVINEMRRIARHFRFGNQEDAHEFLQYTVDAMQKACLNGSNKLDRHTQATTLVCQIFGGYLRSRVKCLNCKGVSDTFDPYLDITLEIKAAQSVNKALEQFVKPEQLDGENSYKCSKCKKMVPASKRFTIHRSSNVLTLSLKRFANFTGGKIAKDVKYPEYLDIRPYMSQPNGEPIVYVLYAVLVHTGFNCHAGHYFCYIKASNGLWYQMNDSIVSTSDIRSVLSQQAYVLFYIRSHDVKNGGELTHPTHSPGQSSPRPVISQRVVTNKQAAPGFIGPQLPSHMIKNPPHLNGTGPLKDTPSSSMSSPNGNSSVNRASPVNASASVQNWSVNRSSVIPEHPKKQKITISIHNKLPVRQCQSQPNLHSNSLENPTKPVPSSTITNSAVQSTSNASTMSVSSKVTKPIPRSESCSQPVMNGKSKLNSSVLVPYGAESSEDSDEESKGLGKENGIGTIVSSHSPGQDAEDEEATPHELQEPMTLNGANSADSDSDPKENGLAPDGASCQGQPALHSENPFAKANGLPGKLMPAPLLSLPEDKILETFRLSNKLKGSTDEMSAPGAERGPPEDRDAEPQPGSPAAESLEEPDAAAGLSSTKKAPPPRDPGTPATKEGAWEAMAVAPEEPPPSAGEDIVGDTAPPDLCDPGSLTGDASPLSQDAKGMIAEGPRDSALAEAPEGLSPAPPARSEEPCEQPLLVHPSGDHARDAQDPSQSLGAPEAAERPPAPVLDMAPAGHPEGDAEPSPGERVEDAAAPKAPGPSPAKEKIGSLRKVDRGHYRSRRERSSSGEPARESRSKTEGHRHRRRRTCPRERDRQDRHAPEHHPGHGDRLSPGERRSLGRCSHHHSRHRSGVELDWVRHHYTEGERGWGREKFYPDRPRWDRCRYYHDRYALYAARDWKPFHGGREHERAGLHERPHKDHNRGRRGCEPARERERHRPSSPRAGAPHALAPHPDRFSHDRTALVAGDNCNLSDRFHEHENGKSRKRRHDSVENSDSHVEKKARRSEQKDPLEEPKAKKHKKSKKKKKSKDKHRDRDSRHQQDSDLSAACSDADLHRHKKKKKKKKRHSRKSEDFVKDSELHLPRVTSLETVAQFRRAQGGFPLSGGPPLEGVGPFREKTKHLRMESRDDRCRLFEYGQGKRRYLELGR
Summary of the method: (§1)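 The table lists average log2 ratios of fragment over vehicle, from an unpaired t-test on global-median-normalised Spectronaut label-free quantities. Proteins with ≥2 unique peptides were used. Samples were HEK293T lysate (495 µg) treated in triplicate with fragment at 200 µM or vehicle for 3 h, then with Biotin-Ahx-Ub-VS (0.5 µM final) for 1 h, with labelled DUBs NeutrAvidin-enriched and run by diaPASEF LC-MS/MS.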

[2] = target: USP46 (UniProt P62068)
Chain of USP46 (P62068 whole entry): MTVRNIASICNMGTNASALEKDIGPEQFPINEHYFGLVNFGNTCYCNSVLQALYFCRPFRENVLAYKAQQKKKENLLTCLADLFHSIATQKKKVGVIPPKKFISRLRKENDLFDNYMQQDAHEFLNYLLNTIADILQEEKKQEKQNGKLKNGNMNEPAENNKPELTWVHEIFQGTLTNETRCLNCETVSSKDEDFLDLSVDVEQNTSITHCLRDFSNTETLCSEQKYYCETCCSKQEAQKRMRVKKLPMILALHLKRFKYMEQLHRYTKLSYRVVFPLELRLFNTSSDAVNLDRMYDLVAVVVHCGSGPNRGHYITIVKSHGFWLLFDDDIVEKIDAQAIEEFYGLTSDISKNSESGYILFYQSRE
Summary of the method: as §1

[3] = target: T2, USP47 (UniProt Q96K76)
T2 sequence (whole entry): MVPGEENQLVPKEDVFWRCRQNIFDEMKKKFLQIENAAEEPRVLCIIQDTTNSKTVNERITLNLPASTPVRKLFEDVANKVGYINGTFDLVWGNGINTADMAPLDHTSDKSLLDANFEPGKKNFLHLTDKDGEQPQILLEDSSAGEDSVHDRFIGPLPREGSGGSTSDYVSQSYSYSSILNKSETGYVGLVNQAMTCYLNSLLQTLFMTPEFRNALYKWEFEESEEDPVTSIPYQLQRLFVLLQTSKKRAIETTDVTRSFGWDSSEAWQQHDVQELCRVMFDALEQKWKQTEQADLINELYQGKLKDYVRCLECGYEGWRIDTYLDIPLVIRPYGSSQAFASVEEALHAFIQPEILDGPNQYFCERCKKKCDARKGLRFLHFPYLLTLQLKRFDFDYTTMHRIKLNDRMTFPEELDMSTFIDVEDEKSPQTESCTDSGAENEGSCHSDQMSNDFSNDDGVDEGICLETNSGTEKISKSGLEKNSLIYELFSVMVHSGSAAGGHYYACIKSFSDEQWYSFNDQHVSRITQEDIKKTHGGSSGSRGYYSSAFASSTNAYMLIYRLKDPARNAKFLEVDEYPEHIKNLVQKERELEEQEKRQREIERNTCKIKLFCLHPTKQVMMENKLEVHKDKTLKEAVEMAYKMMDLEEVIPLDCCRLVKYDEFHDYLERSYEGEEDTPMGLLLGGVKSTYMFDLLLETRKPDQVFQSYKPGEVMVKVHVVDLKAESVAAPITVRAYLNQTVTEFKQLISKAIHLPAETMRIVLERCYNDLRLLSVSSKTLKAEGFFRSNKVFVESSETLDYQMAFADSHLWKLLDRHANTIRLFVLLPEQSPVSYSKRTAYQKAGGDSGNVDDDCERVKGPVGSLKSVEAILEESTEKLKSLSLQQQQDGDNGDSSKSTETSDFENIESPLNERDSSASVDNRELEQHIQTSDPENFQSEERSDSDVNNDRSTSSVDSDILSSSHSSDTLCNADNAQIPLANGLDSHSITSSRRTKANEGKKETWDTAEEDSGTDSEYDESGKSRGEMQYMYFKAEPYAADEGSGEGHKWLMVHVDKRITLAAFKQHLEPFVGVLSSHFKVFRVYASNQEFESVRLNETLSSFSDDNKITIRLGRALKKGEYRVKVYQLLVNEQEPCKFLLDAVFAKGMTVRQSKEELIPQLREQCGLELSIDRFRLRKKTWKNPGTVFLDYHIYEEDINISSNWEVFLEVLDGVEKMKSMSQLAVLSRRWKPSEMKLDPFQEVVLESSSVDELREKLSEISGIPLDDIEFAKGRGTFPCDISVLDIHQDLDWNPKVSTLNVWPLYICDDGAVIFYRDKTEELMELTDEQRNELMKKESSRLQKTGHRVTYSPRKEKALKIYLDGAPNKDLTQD
Summary of the method: as §1

[4] = target: T3, USP48 (UniProt Q86UV5)
T3 sequence (whole entry): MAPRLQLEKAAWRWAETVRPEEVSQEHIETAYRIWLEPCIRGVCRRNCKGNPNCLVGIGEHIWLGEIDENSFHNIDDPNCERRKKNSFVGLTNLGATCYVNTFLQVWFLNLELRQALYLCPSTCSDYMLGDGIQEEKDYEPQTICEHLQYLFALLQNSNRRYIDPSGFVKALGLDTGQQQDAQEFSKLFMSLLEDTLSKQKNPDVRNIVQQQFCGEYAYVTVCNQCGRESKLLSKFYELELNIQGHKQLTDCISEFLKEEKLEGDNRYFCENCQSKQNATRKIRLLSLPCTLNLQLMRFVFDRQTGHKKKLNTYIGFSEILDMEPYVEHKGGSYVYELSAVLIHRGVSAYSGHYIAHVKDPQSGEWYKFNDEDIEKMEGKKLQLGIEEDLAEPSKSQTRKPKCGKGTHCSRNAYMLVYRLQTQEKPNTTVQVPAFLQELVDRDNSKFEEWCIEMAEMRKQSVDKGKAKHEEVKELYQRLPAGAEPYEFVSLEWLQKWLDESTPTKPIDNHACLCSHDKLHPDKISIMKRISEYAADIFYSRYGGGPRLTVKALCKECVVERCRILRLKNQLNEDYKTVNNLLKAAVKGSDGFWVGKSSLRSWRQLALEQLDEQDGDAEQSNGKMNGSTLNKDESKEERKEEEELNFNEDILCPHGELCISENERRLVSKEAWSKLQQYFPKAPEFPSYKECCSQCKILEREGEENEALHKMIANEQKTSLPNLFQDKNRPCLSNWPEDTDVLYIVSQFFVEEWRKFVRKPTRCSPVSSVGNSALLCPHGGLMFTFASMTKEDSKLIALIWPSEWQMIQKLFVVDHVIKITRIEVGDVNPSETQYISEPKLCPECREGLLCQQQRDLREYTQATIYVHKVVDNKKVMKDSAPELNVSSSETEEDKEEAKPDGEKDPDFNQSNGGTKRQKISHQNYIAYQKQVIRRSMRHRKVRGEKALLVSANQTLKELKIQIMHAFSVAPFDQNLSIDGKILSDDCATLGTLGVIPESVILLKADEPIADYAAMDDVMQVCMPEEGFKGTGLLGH
Summary of the method: as §1

[5] = target: T4, USP5 (UniProt P45974)
T4 sequence (whole entry): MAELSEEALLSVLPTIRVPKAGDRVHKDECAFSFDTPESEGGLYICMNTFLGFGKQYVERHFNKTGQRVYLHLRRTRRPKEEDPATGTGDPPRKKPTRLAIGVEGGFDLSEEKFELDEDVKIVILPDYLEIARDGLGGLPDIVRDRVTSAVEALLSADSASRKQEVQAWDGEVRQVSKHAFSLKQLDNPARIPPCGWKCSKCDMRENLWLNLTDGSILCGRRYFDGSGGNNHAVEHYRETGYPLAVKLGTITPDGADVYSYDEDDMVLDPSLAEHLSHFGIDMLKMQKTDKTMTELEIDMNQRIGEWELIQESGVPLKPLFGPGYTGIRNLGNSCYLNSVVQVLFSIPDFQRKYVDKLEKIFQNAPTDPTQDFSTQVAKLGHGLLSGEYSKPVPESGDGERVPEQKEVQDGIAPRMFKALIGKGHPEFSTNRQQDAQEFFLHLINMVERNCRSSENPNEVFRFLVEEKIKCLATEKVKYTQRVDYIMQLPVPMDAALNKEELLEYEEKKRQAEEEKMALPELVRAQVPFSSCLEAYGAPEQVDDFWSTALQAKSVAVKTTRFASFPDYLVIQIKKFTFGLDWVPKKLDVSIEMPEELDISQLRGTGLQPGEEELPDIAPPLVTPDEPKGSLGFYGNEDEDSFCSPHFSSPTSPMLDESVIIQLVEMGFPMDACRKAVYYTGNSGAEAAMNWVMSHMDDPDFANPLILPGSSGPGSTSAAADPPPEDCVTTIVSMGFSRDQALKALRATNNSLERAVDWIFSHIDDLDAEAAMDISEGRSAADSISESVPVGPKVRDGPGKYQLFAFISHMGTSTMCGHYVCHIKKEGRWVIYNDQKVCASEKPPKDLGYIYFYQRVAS
Summary of the method: as §1

[6] = target: USP54 (UniProt Q70EL1)
Chain of USP54 (Q70EL1 whole entry): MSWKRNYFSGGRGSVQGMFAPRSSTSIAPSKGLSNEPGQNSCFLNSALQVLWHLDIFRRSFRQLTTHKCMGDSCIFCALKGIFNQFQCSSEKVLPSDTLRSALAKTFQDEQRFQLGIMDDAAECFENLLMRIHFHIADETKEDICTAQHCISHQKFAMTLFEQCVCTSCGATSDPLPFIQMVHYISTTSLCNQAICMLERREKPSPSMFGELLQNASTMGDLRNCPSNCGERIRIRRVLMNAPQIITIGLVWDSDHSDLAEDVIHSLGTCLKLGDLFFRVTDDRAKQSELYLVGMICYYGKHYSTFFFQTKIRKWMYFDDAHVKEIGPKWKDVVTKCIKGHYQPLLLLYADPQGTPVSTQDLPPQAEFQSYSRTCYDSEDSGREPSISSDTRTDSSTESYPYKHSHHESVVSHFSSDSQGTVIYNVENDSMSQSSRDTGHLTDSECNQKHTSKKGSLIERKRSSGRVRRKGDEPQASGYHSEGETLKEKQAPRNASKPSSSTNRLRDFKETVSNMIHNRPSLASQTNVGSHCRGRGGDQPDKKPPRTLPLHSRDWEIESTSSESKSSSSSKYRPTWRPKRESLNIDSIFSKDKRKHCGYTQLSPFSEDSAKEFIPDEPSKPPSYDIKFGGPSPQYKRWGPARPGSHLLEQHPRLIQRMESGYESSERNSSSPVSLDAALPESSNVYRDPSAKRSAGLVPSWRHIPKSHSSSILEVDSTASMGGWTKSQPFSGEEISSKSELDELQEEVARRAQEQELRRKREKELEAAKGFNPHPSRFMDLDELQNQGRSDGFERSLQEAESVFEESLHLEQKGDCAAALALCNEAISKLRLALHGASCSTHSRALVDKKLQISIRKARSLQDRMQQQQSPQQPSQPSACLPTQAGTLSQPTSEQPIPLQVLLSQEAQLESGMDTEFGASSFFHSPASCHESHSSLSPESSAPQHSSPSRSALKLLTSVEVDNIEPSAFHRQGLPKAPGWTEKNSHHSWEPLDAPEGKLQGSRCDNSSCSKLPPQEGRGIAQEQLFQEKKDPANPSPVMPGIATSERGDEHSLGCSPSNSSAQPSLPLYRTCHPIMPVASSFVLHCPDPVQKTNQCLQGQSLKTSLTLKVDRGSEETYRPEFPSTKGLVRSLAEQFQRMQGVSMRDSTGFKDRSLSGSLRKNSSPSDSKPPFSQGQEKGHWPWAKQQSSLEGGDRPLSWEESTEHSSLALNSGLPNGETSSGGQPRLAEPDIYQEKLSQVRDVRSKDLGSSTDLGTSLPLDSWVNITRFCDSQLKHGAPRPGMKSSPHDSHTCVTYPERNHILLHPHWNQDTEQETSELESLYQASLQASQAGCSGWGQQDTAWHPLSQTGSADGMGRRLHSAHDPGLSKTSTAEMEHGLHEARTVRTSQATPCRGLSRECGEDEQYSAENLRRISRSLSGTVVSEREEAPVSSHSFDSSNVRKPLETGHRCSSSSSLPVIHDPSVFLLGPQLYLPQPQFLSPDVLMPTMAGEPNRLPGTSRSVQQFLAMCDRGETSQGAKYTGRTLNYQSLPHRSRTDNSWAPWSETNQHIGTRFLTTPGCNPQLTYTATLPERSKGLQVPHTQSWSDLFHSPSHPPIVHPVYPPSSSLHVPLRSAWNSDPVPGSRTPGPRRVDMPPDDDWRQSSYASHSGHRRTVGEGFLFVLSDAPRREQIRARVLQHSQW
Summary of the method: as §1

[7] = target: USP7 (UniProt Q93009)
Chain of USP7 (Q93009 whole entry, looked up): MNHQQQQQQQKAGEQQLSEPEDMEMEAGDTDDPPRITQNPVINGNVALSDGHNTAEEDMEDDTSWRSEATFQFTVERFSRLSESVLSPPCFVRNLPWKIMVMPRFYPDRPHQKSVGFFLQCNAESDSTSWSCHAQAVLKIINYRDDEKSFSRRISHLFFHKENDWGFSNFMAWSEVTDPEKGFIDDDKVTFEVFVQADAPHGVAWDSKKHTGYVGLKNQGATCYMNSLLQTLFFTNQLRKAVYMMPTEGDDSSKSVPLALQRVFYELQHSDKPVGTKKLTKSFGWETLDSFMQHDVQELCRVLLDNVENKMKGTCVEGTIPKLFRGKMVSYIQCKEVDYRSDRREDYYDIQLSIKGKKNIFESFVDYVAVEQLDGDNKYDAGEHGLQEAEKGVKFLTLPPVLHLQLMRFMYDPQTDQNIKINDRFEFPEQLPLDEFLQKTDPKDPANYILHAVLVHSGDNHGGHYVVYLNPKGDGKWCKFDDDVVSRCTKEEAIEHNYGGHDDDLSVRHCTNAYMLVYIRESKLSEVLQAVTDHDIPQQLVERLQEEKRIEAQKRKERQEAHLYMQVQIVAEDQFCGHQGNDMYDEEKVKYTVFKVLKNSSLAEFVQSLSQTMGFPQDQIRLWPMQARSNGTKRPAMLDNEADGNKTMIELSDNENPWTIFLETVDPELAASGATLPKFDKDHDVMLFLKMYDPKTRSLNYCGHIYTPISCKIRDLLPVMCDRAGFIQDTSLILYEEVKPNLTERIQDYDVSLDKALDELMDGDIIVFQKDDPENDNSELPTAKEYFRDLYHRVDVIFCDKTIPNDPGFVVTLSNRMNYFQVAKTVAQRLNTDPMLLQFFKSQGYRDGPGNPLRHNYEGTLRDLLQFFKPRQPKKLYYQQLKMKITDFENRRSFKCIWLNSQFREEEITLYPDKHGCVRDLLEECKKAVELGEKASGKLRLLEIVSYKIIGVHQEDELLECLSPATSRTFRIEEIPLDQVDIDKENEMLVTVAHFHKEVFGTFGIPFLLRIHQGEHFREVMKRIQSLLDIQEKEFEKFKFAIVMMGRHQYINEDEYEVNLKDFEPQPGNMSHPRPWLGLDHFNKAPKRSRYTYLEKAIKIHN
Summary of the method: as §1

[8] = target: T5, USP8 (UniProt P40818)
T5 sequence (whole entry): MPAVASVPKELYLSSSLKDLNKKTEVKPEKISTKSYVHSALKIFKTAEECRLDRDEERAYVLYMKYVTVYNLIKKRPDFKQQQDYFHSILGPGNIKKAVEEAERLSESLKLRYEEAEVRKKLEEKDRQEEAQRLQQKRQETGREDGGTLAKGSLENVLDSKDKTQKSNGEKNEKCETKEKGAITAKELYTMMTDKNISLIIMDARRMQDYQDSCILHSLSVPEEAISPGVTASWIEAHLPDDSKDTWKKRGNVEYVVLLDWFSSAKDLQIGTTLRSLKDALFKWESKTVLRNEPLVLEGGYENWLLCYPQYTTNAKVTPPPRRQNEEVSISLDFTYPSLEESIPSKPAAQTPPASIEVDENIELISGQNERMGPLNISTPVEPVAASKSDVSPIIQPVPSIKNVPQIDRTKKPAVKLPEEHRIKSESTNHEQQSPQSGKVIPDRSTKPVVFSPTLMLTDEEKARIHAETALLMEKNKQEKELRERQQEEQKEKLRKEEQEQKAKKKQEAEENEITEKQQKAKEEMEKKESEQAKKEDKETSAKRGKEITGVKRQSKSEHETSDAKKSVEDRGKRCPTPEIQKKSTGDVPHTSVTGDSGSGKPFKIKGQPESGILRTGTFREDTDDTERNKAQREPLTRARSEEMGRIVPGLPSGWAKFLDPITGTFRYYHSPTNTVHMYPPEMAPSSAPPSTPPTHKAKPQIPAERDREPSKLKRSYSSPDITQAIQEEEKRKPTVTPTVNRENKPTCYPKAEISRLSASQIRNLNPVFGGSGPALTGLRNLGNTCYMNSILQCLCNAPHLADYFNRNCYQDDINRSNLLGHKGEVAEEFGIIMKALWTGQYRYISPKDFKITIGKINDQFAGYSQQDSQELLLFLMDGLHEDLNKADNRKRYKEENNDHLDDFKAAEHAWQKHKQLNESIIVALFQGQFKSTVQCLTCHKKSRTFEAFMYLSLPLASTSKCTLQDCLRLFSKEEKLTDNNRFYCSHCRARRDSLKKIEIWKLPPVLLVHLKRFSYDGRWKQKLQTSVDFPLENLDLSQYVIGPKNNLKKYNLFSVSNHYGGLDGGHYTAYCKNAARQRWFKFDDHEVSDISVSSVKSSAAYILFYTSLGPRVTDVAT
Summary of the method: as §1

[9] = target: USP9X (UniProt Q93008)
Summary of the method: as §1

[10] = target: UniProt O00487
Chain of UniProt O00487 (O00487 whole entry): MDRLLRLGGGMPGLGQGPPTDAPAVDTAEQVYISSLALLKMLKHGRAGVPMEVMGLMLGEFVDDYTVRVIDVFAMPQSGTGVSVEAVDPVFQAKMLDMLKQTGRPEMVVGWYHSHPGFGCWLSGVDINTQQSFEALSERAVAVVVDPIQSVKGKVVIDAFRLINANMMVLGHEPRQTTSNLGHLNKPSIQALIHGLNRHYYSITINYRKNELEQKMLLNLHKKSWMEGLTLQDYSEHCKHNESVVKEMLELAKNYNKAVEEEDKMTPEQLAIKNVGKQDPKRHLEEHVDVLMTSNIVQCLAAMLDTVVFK
Summary of the method: as §1

Measured: log2 ratio of Biotin-Ahx-Ub-VS probe labelling

Cl.O=C(CCl)NCc1cc2c(nc1O)CCCC2
active: [3] -1.45
inactive: [1] -0.448 | [2] 0.127 | [4] -0.169 | [5] 0.0226 | [6] 0.773 | [7] -0.155 | [8] -0.3 | [9] -0.309 | [10] -0.0291
